Compounds without any hit were thinned out: in the full panel of roughly 79,000, 15% have a hit. The source made the active and inactive calls. Cut-off read from the data, not from the text of the source: active = growth inhibition above about 70%; inactive = the rest.
Legend:
[1] = NCI Yeast Anticancer Drug Screen. Data for the rad52 strain (AID 147);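 note: 0% = growth of vehicle-treated control cultures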; conditions: S. cerevisiae rad52 mutant growth inhibition, stronger effect = higher value
Outline: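 Read-out: growth inhibition versus vehicle-treated controls. Cells were a DNA repair-deficient yeast strain treated with compounds.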

[2] = NCI Yeast Anticancer Drug Screen. Data for the wt1 strain (AID 149);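 note: 0% = growth of vehicle-treated wt1 cultures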; conditions: S. cerevisiae wt1 strain (SPY 50644) growth inhibition, stronger effect = higher value
Outline: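 Using yeast strain wt1, compound-induced growth inhibition was determined against vehicle-treated cultures.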

[3] = NCI Yeast Anticancer Drug Screen. Data for the rad50EPP+ strain (AID 151);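 note: 0% = growth of vehicle-treated control cultures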; conditions: S. cerevisiae rad50 mutant strain, stronger effect = higher value
Outline: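 Growth inhibition read against vehicle controls in rad50EPP+ yeast, a strain altered in DNA damage repair, after compound exposure.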

[4] = NCI Yeast Anticancer Drug Screen. Data for the mgt1 strain (AID 153); conditions: S. cerevisiae mgt1 mutant growth inhibition, stronger effect = higher value
Outline: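 mgt1 yeast grown with test compound; read-out is growth inhibition versus vehicle-treated cultures.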

[5] = NCI Yeast Anticancer Drug Screen. Data for the rad50 strain (AID 155);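 note: 0% = growth of vehicle-only cultures of the same strain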; conditions: S. cerevisiae rad50 strain growth inhibition, stronger effect = higher value
Outline: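 Relative growth inhibition (compound vs vehicle) was measured in yeast with a defined repair-gene alteration.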

[6] = NCI Yeast Anticancer Drug Screen. Data for the mec2-1 strain (AID 157); conditions: S. cerevisiae mec2-1 strain, stronger effect = higher value
Outline: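 Yeast mec2-1 mutant treated with compound. Readout: growth inhibition vs vehicle controls.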

[7] = NCI Yeast Anticancer Drug Screen. Data for the rad14 strain (AID 159);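 note: 0% = growth of vehicle-treated control cultures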; conditions: S. cerevisiae rad14 strain growth inhibition, stronger effect = higher value
Outline: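 Screen for anticancer potential: a yeast strain altered in DNA damage repair is grown with compound, and reduced growth is quantified against vehicle controls.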

[8] = NCI Yeast Anticancer Drug Screen. Data for the sgs1 mgt1 strain (AID 161);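 note: 0% = growth of cultures given vehicle only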; conditions: S. cerevisiae sgs1 mgt1 strain, stronger effect = higher value
Outline: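 Genetically altered yeast, compound exposure, growth inhibition relative to vehicle.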

[9] = NCI Yeast Anticancer Drug Screen. Data for the cln2 rad14 strain (AID 165);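 note: 0% = growth equal to vehicle treated cultures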; conditions: S. cerevisiae cln2 rad14 strain, stronger effect = higher value
Outline: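 cln2 rad14 yeast strain; compound exposure; growth inhibition read vs vehicle controls.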

[10] = NCI Yeast Anticancer Drug Screen. Data for the bub3 strain (AID 167); conditions: S. cerevisiae bub3 mutant strain, stronger effect = higher value
Outline: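 Screening used yeast with an engineered genetic alteration affecting cell cycle control. Compound-exposed cultures were compared with vehicle cultures, and reduced growth was taken as inhibition.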

[11] = NCI Yeast Anticancer Drug Screen. Data for the wt2 strain (AID 169);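 note: 0% = growth of vehicle-treated yeast cultures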; conditions: S. cerevisiae wt2 strain growth inhibition, stronger effect = higher value
Outline: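 Read-out: growth inhibition versus vehicle-treated control cultures after compound exposure of the yeast strain.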

[12] = NCI Yeast Anticancer Drug Screen. Data for the mlh1 strain (AID 171);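 note: 0% = growth of vehicle-treated control cultures of the same strain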; conditions: S. cerevisiae mlh1 strain growth inhibition, stronger effect = higher value
Outline: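 Read-out: growth inhibition versus vehicle controls. Strain: engineered yeast with a defined DNA repair or cell cycle defect, compound-treated.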

[13] = NCI Yeast Anticancer Drug Screen. Data for the sgs1 strain (AID 173);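 note: 0% = growth of vehicle-only control cultures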; conditions: S. cerevisiae sgs1 mutant, stronger effect = higher value
Outline: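 Read-out: yeast growth inhibition relative to vehicle controls, following compound exposure of a strain with a defined DNA repair/cell cycle alteration.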

[14] = NCI Yeast Anticancer Drug Screen. Data for the mlh1 rad18 strain (AID 175); conditions: S. cerevisiae mlh1 rad18 strain growth inhibition, stronger effect = higher value
Outline: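 Yeast w/ defined DNA-repair lesions; compound exposure; growth vs vehicle controls → % inhibition.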

[15] = NCI Yeast Anticancer Drug Screen. Data for the rad18 strain (AID 177); conditions: S. cerevisiae rad18 mutant growth inhibition, stronger effect = higher value
Outline: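 Readout: growth inhibition vs vehicle controls. Cells: genetically altered yeast strain, DNA repair defect.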

[16] = at 5.0 µM (retest, dose inferred, filed as 0.5)
[17] = at 50.0 µM (retest, dose inferred, filed as 5.0)

Measured: growth inhibition

C[N+](CCCl)(CCCl)Cc1cccc2cccc([N+](=O)[O-])c12
active: [1]; at 11.0 µM 74% | [1]; at 33.0 µM 92% | [1]; at 100.0 µM 94% | [3]; at 11.0 µM 80% | [3]; at 33.0 µM 95% | [3]; at 100.0 µM 96% | [5]; at 33.0 µM 90% | [5]; [17] 85% | [5]; at 50.0 µM 80.1% | [5]; at 100.0 µM 94% | [6]; at 100.0 µM 77% | [7]; at 33.0 µM 88% | [7]; at 100.0 µM 89% | [9]; [17] 78% | [9]; at 50.0 µM 74.5% | [13]; at 100.0 µM 77% | [14]; [17] 81% | [14]; at 50.0 µM 77.4% | [15]; at 11.0 µM 91% | [15]; at 33.0 µM 95% | [15]; at 100.0 µM 96%
inactive: [1]; at 1.2 µM 31% | [1]; at 3.7 µM 47% | [2]; at 1.2 µM 31% | [2]; at 3.7 µM 9% | [2]; at 11.0 µM 31% | [2]; at 33.0 µM 28% | [2]; at 100.0 µM 39% | [3]; at 1.2 µM 20% | [3]; at 3.7 µM 35% | [4]; at 1.2 µM 3% | [4]; at 3.7 µM 6% | [4]; at 11.0 µM -15% | [4]; at 33.0 µM -5% | [4]; at 100.0 µM 9% | [5]; at 1.2 µM 26% | [5]; at 3.7 µM 44% | [5]; [16] 37% | [5]; at 11.0 µM 67% | [6]; at 1.2 µM -4% | [6]; at 3.7 µM 10% | [6]; [16] 1% | [6]; at 11.0 µM 10% | [6]; at 33.0 µM 44% | [6]; [17] 56% | [6]; at 50.0 µM 47% | [7]; at 1.2 µM -9% | [7]; at 3.7 µM -1% | [7]; at 11.0 µM 32% | [8]; [16] 15% | [8]; [17] 44% | [8]; at 50.0 µM 39.2% | [9]; [16] 17% | [10]; at 1.2 µM -20% | [10]; at 3.7 µM -26% | [10]; [16] 9% | [10]; at 11.0 µM -22% | [10]; at 33.0 µM -10% | [10]; [17] 45% | [10]; at 50.0 µM 0.4% | [10]; at 100.0 µM 3% | [11]; at 1.2 µM -10% | [11]; at 3.7 µM -6% | [11]; at 11.0 µM -10% | [11]; at 33.0 µM -1% | [11]; at 100.0 µM 23% | [12]; at 1.2 µM 7% | [12]; at 3.7 µM -2% | [12]; at 11.0 µM -1% | [12]; at 33.0 µM 4% | [12]; at 100.0 µM 21% | [13]; at 1.2 µM 20% | [13]; at 3.7 µM 19% | [13]; at 11.0 µM 41% | [13]; at 33.0 µM 63% | [14]; [16] 31% | [15]; at 1.2 µM 11% | [15]; at 3.7 µM 56%
